# Measurements as given in article PMC7862700, “An all-to-all approach to the identification of sequence-specific readers for epigenetic DNA modifications on cytosine”.
# Assays:
# Test in all cases: DAPPL (digital affinity profiling via proximity ligation, sequencing); 10 mM Tris-HCl pH 7.5, 50 mM NaCl, 1 mM DTT, 4% glycerol, room temperature, 30 min; GST-TFs on glutathione beads, 16-mer random dsDNA library, 0.1% formaldehyde crosslink after washing; high values mean tight binding
# FLI1 = target: T1, FLI1 (Homo sapiens, UniProt Q01543 1-452); conditions: protein: recombinant; tags: N-terminal GST; dsDNA, one strand shown
# T1 sequence: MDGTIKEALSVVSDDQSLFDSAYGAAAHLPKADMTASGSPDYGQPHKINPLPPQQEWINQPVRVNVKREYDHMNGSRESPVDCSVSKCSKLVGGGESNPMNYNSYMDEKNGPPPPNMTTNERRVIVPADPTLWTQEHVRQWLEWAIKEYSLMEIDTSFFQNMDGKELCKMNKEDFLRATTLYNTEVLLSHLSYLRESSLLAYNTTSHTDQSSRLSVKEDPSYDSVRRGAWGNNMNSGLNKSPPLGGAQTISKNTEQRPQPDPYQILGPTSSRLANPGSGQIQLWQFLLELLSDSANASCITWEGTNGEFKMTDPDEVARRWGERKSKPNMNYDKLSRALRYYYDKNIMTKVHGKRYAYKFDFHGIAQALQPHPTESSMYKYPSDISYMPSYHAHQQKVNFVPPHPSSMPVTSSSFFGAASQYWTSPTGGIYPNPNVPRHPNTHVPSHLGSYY
# Summary of the method: (§1)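 Beads coated with glutathione captured GST-fused human transcription factors that had been expressed in yeast, and the factors were then given DNA barcodes and pooled with a tag-only sample. The pools were incubated with 200 nmole of a random double-stranded 16-mer DNA library in Tris/NaCl/DTT/glycerol buffer for 30 min at room temperature, washed, crosslinked with 0.1% formaldehyde and proximity-ligated with BsaI/T4 ligase at 37 °C for 1 h. PCR amplification and Illumina NextSeq500 sequencing came last. Binding signal is each hexamer's read frequency for a factor divided by its frequency for the tag-only sample.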
# ELK1 = target: T2, ELK1 (Homo sapiens, UniProt P19419 1-428); conditions: protein: recombinant; tags: N-terminal GST; dsDNA, one strand shown
# T2 sequence: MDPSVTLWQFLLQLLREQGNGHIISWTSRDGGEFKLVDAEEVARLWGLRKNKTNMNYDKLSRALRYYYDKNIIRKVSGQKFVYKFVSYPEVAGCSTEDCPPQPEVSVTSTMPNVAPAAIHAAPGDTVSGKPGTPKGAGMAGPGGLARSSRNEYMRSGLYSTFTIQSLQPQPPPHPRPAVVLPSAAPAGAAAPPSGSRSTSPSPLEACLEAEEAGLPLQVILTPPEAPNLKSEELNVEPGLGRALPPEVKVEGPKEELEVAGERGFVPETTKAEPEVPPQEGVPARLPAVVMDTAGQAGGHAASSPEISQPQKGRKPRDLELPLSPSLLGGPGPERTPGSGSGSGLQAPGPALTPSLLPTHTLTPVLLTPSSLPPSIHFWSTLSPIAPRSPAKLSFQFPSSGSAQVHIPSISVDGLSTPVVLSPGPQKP
# Summary of the method: as §1
# GABPA = target: T3, GABPA (Homo sapiens, UniProt Q06546 1-454); conditions: protein: recombinant; tags: N-terminal GST; dsDNA, one strand shown
# T3 sequence: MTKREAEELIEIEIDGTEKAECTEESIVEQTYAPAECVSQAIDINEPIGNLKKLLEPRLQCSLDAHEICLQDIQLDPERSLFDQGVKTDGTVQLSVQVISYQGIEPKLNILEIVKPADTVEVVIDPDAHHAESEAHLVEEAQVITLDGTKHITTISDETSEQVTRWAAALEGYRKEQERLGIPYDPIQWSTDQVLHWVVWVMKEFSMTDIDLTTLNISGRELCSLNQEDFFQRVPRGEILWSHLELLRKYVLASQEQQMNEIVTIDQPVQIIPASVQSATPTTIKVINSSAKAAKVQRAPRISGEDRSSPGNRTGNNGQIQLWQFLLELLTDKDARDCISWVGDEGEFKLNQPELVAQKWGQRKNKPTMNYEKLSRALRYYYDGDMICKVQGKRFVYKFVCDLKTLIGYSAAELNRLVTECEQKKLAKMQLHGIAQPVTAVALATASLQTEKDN
# Summary of the method: as §1
# ERG = target: T4, ERG (Homo sapiens, UniProt P11308 1-479); conditions: protein: recombinant; tags: N-terminal GST; dsDNA, one strand shown
# T4 sequence: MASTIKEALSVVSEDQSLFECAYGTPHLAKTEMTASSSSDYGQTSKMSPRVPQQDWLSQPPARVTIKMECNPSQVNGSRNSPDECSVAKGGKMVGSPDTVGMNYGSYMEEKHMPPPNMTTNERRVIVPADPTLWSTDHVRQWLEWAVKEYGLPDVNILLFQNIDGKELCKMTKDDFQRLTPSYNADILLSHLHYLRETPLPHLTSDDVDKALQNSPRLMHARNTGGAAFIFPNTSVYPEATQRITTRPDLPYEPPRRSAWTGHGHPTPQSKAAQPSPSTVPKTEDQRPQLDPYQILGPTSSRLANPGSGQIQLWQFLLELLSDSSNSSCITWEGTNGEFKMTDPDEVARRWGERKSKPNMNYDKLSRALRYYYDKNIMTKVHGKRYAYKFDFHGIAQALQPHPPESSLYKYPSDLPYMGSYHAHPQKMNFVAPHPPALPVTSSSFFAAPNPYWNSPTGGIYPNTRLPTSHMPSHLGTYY
# Summary of the method: as §1
# ELF1 = ELF1 (Homo sapiens, UniProt P32519 1-619); conditions: protein: recombinant; tags: N-terminal GST; dsDNA, one strand shown
# Chain of ELF1 (P32519 whole entry): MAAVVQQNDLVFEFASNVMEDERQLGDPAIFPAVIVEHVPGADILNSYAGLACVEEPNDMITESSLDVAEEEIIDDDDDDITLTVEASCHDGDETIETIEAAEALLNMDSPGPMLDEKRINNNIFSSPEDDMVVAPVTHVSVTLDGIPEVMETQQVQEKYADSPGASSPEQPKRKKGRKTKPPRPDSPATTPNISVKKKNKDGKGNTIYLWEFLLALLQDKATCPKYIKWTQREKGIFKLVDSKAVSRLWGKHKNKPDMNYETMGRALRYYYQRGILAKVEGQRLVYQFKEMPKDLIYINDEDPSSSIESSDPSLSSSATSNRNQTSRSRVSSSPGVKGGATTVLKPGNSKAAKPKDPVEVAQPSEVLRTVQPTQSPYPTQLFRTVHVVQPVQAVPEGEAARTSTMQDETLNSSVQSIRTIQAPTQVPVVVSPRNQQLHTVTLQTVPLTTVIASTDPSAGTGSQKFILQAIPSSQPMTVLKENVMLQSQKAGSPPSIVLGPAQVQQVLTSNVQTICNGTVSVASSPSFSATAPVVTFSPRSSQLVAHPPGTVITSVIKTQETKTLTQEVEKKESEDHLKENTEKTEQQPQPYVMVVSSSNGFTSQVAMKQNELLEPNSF
# Summary of the method: as §1
# EHF = target: T5, EHF (Homo sapiens, UniProt Q9NZC4 1-300); conditions: protein: recombinant; tags: N-terminal GST; dsDNA, one strand shown
# T5 sequence: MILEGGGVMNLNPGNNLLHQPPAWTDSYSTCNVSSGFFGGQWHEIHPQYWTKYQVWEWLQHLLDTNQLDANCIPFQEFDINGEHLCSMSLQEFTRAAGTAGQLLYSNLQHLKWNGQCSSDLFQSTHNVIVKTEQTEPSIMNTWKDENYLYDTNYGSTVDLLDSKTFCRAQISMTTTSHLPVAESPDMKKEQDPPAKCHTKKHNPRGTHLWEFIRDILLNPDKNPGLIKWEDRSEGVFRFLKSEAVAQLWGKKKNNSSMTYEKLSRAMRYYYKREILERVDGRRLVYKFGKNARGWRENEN
# Summary of the method: as §1
# SPI1 = SPI1 (Homo sapiens, UniProt P17947 1-270); conditions: protein: recombinant; tags: N-terminal GST; dsDNA, one strand shown
# Summary of the method: as §1
# SPIB = SPIB (Homo sapiens, UniProt Q01892 1-262); conditions: protein: recombinant; tags: N-terminal GST; dsDNA, one strand shown
# Chain of SPIB (Q01892 whole entry): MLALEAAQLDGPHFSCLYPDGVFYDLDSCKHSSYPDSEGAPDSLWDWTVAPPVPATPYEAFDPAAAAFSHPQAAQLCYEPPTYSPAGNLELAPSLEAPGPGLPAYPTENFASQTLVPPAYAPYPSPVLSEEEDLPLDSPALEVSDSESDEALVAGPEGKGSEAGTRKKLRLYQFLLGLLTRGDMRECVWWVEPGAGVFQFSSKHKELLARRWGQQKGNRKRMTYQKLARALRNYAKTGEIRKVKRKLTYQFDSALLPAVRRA
# Summary of the method: as §1
# ELK3 = target: T6, ELK3 (Homo sapiens, UniProt P41970 1-407); conditions: protein: recombinant; tags: N-terminal GST; dsDNA, one strand shown
# T6 sequence: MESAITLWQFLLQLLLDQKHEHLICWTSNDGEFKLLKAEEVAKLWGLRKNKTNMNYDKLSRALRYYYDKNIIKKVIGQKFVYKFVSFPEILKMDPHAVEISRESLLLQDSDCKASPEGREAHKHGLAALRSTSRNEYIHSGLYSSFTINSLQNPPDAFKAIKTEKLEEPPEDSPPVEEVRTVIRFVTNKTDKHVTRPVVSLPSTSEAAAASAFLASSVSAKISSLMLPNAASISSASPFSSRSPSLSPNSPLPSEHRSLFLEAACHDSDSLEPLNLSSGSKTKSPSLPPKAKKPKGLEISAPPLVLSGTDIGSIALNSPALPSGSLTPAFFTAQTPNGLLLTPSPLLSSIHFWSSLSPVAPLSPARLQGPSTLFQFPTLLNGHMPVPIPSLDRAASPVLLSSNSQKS
# Summary of the method: as §1
# FEV = target: T7, FEV (Homo sapiens, UniProt Q99581 1-238); conditions: protein: recombinant; tags: N-terminal GST; dsDNA, one strand shown
# T7 sequence: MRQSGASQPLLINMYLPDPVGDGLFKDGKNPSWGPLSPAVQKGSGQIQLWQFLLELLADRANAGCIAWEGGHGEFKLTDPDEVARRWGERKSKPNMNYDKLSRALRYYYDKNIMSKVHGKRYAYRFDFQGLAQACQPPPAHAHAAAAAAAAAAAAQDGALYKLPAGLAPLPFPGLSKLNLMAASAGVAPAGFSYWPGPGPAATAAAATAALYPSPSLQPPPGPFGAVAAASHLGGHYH
# Summary of the method: as §1
# ETV5 = ETV5 (Homo sapiens, UniProt P41161 1-510); conditions: protein: recombinant; tags: N-terminal GST; dsDNA, one strand shown
# Chain of ETV5 (P41161 whole entry): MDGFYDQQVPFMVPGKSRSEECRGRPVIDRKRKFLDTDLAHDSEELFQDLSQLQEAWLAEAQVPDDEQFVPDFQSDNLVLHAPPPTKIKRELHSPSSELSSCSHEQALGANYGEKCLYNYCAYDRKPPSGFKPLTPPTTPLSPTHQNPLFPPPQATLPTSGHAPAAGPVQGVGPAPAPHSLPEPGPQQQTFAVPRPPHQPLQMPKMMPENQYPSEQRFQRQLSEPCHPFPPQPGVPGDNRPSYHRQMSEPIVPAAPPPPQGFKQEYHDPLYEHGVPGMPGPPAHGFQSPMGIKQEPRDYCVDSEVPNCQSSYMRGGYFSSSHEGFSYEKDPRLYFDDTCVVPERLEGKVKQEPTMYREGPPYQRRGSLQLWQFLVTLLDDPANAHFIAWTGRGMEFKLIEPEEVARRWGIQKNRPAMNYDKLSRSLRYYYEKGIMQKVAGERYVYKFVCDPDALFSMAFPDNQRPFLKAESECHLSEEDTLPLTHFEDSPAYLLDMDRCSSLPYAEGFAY
# Summary of the method: as §1
# HSF1 = HSF1 (Homo sapiens, UniProt Q00613 1-529); conditions: protein: recombinant; tags: N-terminal GST; chain copies: 3; dsDNA, one strand shown
# Chain of HSF1 (Q00613 whole entry): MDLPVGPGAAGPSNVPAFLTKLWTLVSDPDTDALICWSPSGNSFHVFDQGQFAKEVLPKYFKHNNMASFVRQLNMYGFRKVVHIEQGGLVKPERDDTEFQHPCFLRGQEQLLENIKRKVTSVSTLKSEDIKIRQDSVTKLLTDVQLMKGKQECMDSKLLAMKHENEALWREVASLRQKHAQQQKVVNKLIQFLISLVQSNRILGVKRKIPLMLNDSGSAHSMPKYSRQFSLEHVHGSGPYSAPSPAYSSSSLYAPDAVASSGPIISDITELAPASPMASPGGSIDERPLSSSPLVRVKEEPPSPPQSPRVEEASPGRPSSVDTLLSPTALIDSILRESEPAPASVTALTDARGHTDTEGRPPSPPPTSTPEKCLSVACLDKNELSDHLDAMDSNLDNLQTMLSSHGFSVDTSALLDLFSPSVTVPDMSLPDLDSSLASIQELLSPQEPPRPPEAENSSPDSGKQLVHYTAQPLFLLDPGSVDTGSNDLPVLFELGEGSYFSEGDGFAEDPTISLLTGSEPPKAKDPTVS
# Summary of the method: as §1
# SPIC = target: T8, SPIC (Homo sapiens, UniProt Q8N5J4 1-248); conditions: protein: recombinant; tags: N-terminal GST; dsDNA, one strand shown
# T8 sequence: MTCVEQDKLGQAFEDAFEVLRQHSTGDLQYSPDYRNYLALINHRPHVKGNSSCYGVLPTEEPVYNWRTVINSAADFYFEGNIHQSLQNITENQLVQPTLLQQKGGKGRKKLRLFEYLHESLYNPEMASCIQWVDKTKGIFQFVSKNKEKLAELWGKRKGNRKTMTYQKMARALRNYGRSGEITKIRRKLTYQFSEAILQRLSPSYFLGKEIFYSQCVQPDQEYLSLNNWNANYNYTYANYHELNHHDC
# Summary of the method: as §1
# ELF4 = ELF4 (Homo sapiens, UniProt Q99607 1-663); conditions: protein: recombinant; tags: N-terminal GST; dsDNA, one strand shown
# Chain of ELF4 (Q99607 whole entry): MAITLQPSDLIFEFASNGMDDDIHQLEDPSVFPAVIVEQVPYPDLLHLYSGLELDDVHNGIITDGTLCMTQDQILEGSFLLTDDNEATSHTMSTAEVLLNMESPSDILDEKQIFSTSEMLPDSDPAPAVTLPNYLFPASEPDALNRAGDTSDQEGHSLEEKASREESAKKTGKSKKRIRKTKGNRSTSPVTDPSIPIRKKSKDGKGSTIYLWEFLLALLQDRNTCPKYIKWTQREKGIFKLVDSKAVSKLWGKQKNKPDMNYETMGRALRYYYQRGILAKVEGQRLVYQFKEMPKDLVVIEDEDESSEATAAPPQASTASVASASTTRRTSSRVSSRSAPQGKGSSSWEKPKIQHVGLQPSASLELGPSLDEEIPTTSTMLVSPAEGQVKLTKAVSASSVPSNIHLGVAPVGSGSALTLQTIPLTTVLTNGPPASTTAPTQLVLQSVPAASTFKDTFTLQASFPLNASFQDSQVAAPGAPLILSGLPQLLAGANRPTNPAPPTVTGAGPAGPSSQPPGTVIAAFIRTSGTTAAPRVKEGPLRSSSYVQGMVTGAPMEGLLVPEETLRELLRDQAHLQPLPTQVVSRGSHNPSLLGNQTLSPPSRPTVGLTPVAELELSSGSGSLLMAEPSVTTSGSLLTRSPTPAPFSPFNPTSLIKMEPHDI
# Summary of the method: as §1
# ELK4 = target: T9, ELK4 (Homo sapiens, UniProt P28324-2 1-405); conditions: protein: recombinant; tags: N-terminal GST; dsDNA, one strand shown
# T9 sequence: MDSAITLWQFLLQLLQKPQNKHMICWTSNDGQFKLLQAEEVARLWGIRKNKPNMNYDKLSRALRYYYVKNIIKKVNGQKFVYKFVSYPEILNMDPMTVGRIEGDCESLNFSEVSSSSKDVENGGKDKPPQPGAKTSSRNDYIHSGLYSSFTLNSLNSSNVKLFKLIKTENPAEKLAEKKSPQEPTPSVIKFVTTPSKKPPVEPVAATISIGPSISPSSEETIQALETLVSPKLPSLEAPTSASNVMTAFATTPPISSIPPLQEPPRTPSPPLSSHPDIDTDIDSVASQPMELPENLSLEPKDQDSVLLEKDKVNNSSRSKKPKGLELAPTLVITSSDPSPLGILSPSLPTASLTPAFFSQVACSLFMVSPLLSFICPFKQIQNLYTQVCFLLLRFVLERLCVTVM
# Summary of the method: as §1
# ETV2 = target: T10, ETV2 (Homo sapiens, UniProt O00321 1-342); conditions: protein: recombinant; tags: N-terminal GST; dsDNA, one strand shown
# T10 sequence: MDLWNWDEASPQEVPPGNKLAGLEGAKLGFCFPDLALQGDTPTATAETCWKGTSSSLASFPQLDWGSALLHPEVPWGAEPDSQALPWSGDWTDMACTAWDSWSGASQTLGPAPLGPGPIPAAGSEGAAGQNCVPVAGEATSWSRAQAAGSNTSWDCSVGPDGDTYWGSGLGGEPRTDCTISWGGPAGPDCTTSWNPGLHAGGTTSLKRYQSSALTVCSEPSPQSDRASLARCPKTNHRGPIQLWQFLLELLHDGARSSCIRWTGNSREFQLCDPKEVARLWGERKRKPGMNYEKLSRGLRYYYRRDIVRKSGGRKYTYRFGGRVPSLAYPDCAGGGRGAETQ
# Summary of the method: as §1
# ELF3 = target: T11, ELF3 (Homo sapiens, UniProt P78545 1-371); conditions: protein: recombinant; tags: N-terminal GST; dsDNA, one strand shown
# T11 sequence: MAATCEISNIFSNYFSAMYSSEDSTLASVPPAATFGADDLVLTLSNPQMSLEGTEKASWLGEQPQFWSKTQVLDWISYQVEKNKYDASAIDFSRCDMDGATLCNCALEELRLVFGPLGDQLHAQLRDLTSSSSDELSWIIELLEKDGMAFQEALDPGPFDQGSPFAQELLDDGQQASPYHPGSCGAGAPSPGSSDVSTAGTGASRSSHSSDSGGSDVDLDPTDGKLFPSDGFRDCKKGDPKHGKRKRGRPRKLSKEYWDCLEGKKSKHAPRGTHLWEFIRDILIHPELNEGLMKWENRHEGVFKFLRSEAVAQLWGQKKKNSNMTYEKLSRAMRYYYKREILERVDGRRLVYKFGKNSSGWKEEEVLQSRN
# Summary of the method: as §1
# CRX = CRX (Homo sapiens, UniProt O43186 1-299); conditions: protein: recombinant; tags: N-terminal GST; dsDNA, one strand shown
# Chain of CRX (O43186 whole entry): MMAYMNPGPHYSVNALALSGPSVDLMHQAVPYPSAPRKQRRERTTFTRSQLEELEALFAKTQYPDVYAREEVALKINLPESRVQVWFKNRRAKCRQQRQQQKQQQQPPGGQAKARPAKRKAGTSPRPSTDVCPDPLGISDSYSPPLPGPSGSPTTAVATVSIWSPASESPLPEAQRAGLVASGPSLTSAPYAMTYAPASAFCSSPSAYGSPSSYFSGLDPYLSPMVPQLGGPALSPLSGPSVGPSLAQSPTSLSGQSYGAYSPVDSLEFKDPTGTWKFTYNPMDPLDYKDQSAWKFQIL
# Summary of the method: as §1
# ETV1 = ETV1 (Homo sapiens, UniProt P50549 1-477); conditions: protein: recombinant; tags: N-terminal GST; dsDNA, one strand shown
# Chain of ETV1 (P50549 whole entry): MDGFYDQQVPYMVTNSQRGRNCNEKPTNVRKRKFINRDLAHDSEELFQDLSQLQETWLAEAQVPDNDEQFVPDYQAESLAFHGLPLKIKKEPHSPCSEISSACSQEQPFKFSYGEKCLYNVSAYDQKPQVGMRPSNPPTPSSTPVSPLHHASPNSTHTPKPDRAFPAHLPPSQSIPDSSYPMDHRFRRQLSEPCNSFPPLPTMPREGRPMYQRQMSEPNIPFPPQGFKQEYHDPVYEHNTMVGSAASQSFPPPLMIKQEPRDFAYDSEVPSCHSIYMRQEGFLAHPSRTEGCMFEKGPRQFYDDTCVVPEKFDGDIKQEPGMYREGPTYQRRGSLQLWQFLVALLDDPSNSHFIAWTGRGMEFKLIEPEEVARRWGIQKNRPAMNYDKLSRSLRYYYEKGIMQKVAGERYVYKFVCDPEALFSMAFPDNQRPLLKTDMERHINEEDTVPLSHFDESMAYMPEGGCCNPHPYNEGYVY
# Summary of the method: as §1
sequence,measurement,setting,value
ATTGTT,binding signal,FLI1,"1.49 fold enrichment (6-mer frequency, TF over GST control)"
same,binding signal,ELK1,"1.42 fold enrichment (6-mer frequency, TF over GST control)"
same,binding signal,GABPA,"1.55 fold enrichment (6-mer frequency, TF over GST control)"
same,binding signal,ERG,"1.48 fold enrichment (6-mer frequency, TF over GST control)"
same,binding signal,ELF1,"1.38 fold enrichment (6-mer frequency, TF over GST control)"
same,binding signal,EHF,"1.53 fold enrichment (6-mer frequency, TF over GST control)"
same,binding signal,SPI1,"1.45 fold enrichment (6-mer frequency, TF over GST control)"
same,binding signal,SPIB,"1.57 fold enrichment (6-mer frequency, TF over GST control)"
same,binding signal,ELK3,"1.55 fold enrichment (6-mer frequency, TF over GST control)"
same,binding signal,FEV,"1.52 fold enrichment (6-mer frequency, TF over GST control)"
same,binding signal,ETV5,"1.57 fold enrichment (6-mer frequency, TF over GST control)"
same,binding signal,HSF1,"1.63 fold enrichment (6-mer frequency, TF over GST control)"
same,binding signal,SPIC,"1.45 fold enrichment (6-mer frequency, TF over GST control)"
same,binding signal,ELF4,"1.41 fold enrichment (6-mer frequency, TF over GST control)"
same,binding signal,ELK4,"1.4 fold enrichment (6-mer frequency, TF over GST control)"
same,binding signal,ETV2,"1.57 fold enrichment (6-mer frequency, TF over GST control)"
same,binding signal,ELF3,"1.49 fold enrichment (6-mer frequency, TF over GST control)"
same,binding signal,CRX,"1.55 fold enrichment (6-mer frequency, TF over GST control)"
same,binding signal,ETV1,"1.47 fold enrichment (6-mer frequency, TF over GST control)"
